# Measurements reported in PubChem BioAssay.
# “And” between values parts separate entries of the source, which are not always exact repeats. Identical values can stand only once. The source made the active and inactive calls.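 How the source made its calls, unless noted: active means inhibition at or above 50% relative to wild type and mutant plate controls; inactive means inhibition below 50%.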 Residues, ends and D or L forms follow the SMILES beside them.
# Assays:
# [1] = inhibitors of TNFa-induced NFkB p65 translocation, primary screen, imaging, HUVEC, MLSMR starter and 10KST1 sets (AID 438;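 active means inhibition above 20% together with a positive visual image hit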;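 further: compound added about 3h40 before a 20 min TNFalpha stimulation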;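 on inhibition: signal is the nuclear over cytoplasmic p65 intensity ratio per well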); conditions: HUVEC TNFa-induced p65 nuclear translocation; cell count: measured here: nuclei count (cytotoxicity indicator), at 2.08 µM unless noted; inhibition: at 2 µM, stronger effect = higher value unless noted
# [2] = inhibitors of mutant huntingtin aggregation, primary screen, imaging, exon1htt(103Q)mCFP cells, high-content imaging (AID 483;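 active means visual image review flags a hit and inhibition of aggregation exceeds 20%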;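 further: compound exposure lasted 3 days before fixation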;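 on nuclei count: percent of the per-plate median nuclei count of sample wells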); conditions: exon1htt(103Q)mCFP cell line, aggregate imaging, at 2 µM; inhibition of aggregation: stronger effect = higher value; nuclei count: measured here: cell count, toxicity
# [3] = inhibitors of E-selectin induction by TNFa, primary screen, imaging, HUVEC, immunofluorescence, MLSMR starter and 10KST1 sets (AID 487;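 active means visually confirmed hit in the image check and inhibition above 20%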;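 on inhibition: signal is fraction of cell area covered by stained E-selectin grains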;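 on nuclei count: 100% = median nuclei count of all wells on the same plate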); conditions: HUVEC TNFalpha-induced E-selectin immunofluorescence imaging, at 2 µM; inhibition: stronger effect = higher value; nuclei count: measured here: cell number, toxicity
# [4] = DUSP6 inhibitors restoring Erk phosphorylation by chemical complementation, primary imaging in DUSP6-transfected HeLa (AID 609;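 active means compounds giving at least 50% inhibition in the cell-based MKP-3 phosphatase rescue imaging test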;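 on inhibition: phospho-Erk level distribution per well compared with pooled transfected vehicle control wells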); conditions: HeLa MKP-3 transfected, phospho-Erk imaging KS statistic, at 10 µM
# [5] = biological target: Dual specificity protein phosphatase 6 (Homo sapiens) (UniProt Q16828); experiment: as above; conditions: HeLa MKP-3 transfected, phospho-Erk imaging KS statistic, at 10 µM, stronger effect = higher value
# [6] = biological target: Voltage-gated potassium channel subunit beta-2 (Rattus norvegicus) (UniProt P62483); experiment: KvBeta enzyme negative modulators, primary screen, biochemical, NADPH fluorescence (AID 622;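 active means fluorescence slope higher than the sample average by over 3 SD, cut at about -0.22 in these data, passing the limit was not always enough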;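 further: slope of raw intensity against log time taken from 70 to 1610 s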); conditions: recombinant KvBeta, 4-cyanobenzaldehyde reduction, at 10 µM, stronger effect = higher value
# [7] = biological target: Voltage-gated potassium channel subunit beta-2 (Rattus norvegicus) (UniProt P62483); experiment: KvBeta positive modulators, primary screen, biochemical, NADPH fluorescence (AID 623;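 active means NADPH fluorescence slope more negative than the mean of all samples by about 3 SD, 99.7% confidence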;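 further: fluorescence intensity change per second fitted from 20 to 320 s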); conditions: Recombinant KvBeta, NADPH fluorescence decrease slope, 10 min; at 10 µM; stronger effect = lower value
# [8] = biological target: Alpha-2C adrenergic receptor (Homo sapiens) (UniProt P18825); experiment: modulators of alpha2C/GIRK thallium flux, primary screen, cell-based, HEK293 alpha2C/GIRK1/2 (AID 624;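 active means fluorescence slope after compound addition differing from the mean of all screened samples at 99.7% confidence, in either direction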;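 further: slope of fluorescence ratio to pre-addition baseline per second over 15 to 24 s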); conditions: thallium flux BTC fluorescence, at 10 µM, actives lie on both sides
# [9] = inhibitors of larval lipid processing in zebrafish, primary screen, whole organism, PED6 fluorescence, gall bladder and intestine (AID 686;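 active means a full or partial loss of lipid-probe fluorescence in the fish gall bladder, intestine or both, judged by eye; inactive means no fluorescence loss, or compound toxic to the fish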;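 further: larvae 5 to 7 days old with five fish per well; signal comes from phospholipase A2 cleavage of quenched PED6 carried via bile; overnight exposure to compound and PED6 before scoring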); conditions: Zebrafish larvae PED6 lipid processing, fluorescence scoring
# [10] = inhibitors of Chlamydomonas gravitaxis, primary screen, whole organism, Chlamydomonas reinhardtii, WT vs cilia-less mutant, absorbance, 96-well (AID 463189); conditions: OD600 absorbance, 2 days, at 10 µM, stronger effect = higher value;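 further: 0% = wild type cc124 cells in DMSO and 100% = ciliumless bld1 mutant cells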
# [11] = inhibitors of Sendai virus-induced IRF3 signaling, primary screen, TLR/RLR signaling modifier project, cell-based, Sendai virus stimulus, luciferase, 10K MLSCN set (AID 602276;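 active means inhibition at or above 50% at 10 µM; inactive means inhibition below 50%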;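 further: firefly luciferase from ISG56 promoter only with Renilla not read in this screen; 0% = Sendai virus plus DMSO and 100% = medium plus DMSO without virus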); conditions: HEK293 RL24 IRF3 luciferase reporter, at 10 µM, stronger effect = higher value
# [12] = inhibitors of poly I:C-induced TLR3 signaling, primary screen, cell-based, poly I:C stimulus, luciferase, 10K MLSCN set (AID 602277;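 active means inhibition of the reporter signal at or above 50%; inactive means inhibition below 50%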); conditions: HEK293-TLR3 RL24 IRF3 luciferase reporter, at 10 µM, stronger effect = higher value
# [13] = measured here: cell density z-score
# [14] = measured here: nuclear c-Myc green intensity z-score
# [15] = measured here: nuclear pErk red intensity z-score, stronger effect = higher value
# Sequence of Dual specificity protein phosphatase 6 (Homo sapiens) (Q16828 whole entry, looked up): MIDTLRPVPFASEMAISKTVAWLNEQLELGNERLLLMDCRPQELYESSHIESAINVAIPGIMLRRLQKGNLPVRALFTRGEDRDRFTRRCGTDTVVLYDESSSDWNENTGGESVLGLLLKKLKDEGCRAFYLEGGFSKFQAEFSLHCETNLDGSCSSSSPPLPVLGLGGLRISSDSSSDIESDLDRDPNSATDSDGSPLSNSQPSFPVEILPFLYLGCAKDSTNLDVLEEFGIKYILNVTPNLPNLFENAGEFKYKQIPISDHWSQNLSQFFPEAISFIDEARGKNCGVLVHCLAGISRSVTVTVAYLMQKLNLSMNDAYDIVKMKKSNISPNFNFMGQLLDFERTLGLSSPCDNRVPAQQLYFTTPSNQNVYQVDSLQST
# Sequence of Alpha-2C adrenergic receptor (Homo sapiens) (P18825 whole entry, looked up): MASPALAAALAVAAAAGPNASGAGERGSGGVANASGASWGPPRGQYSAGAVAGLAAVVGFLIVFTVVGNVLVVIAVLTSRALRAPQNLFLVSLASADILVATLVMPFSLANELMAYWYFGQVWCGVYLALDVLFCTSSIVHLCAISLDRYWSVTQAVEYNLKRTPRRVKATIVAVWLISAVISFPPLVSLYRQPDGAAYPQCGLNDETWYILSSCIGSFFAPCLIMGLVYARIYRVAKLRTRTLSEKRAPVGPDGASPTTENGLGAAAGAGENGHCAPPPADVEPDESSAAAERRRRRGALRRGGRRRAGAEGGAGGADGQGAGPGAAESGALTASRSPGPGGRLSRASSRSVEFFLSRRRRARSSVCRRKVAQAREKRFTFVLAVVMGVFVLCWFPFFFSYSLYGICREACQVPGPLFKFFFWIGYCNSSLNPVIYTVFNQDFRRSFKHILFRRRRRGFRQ
# Sequence of Voltage-gated potassium channel subunit beta-2 (Rattus norvegicus) (P62483 whole entry, looked up): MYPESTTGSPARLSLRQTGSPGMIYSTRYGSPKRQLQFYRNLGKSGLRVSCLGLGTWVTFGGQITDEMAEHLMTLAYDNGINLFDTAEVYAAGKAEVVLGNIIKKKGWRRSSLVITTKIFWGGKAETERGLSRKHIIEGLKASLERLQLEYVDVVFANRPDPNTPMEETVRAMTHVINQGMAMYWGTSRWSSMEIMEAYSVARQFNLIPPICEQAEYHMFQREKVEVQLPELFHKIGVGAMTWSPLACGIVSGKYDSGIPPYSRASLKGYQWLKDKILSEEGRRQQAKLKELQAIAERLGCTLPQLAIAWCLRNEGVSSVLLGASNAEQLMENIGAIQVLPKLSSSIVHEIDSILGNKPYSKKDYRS
Compound,cell count [1],inhibition [1],inhibition of aggregation [2],nuclei count [2],inhibition [3],nuclei count [3],"z-score [4, 13]","z-score [4, 14]","z-score [4, 15]",inhibition [5],fluorescence slope [6],NADPH fluorescence slope [7],slope [8],outcome [9],inhibition [10],inhibition [11],inhibition [12],"z-score ([4]; measured here: cell density z-score, cells stimulated with TPA for 15 min)","z-score ([4]; measured here: nuclear c-Myc green intensity z-score, cells stimulated with TPA for 15 min)","z-score ([4]; measured here: nuclear pErk red intensity z-score, stronger effect = higher value, cells stimulated with TPA for 15 min)"
C[C@@]1(CO)[C@H](O)CC[C@@]2(C)[C@H]1CC[C@H]1C[C@@H]3C[C@@]12CC[C@]3(O)CO,629,-4.1% (inactive),-9.1% (inactive),9.1%,-34.7% (inactive),113%,0.71,-0.0811,-0.673,1.48% (inactive),-0.469 (inactive),-5.6e-05 (inactive),0.00555 (inactive),inactive,-7.52% (inactive),-34.2% (inactive),49.2% (inactive),–,–,–
Cc1ccc(-n2c(O)c(C=NCCN3CCOCC3)c(=O)[nH]c2=O)cc1,536,-3.4% (inactive),-17.4% (inactive),117%,-76.6% (inactive),147%,-0.809,-1.16,1.01,6.04% (inactive),-0.418 (inactive),-4.9e-05 (inactive),0.00555 (inactive),inactive,-5.09% (inactive),15.1% (inactive),25% (inactive),–,–,–
CCCSP1(=S)NCCCO1 (stereo not given),455,-11.8% (inactive),–,–,-157% (inactive),122%,0.345,-0.499,-0.356,-2.07% (inactive),-0.54 (inactive),-7.2e-05 (inactive),0.00464 (inactive),inactive,20.8% (inactive),–,–,–,–,–
COc1ccc(C(=O)N2CCCC2=O)cc1,667,2.2% (inactive),11.2% (inactive),104%,-40.5% (inactive),108%,0.0379,-0.632,1.58,19% (inactive),-0.52 (inactive),-4.5e-05 (inactive),0.00436 (inactive),inactive,6.16% (inactive) and 14.6% (inactive),13.2% (inactive),20.9% (inactive),–,–,–
COc1ccc(OC)c([C@@H](O)[C@H](C)NC(C)(C)C)c1,671,-4.8% (inactive),-2.8% (inactive),95.5%,-81.3% (inactive),138%,0.193,0.685,0.252,23.2% (inactive),-0.517 (inactive),-5.7e-05 (inactive),0.00439 (inactive),inactive,17.4% (inactive),2.13% (inactive),33.4% (inactive),–,–,–
Clc1ccc(COC(Cn2ccnc2)c2ccc(Cl)cc2Cl)c(Cl)c1 (stereo not given),692,"-0.4% [at 2 µM, stronger effect = higher value, 0% TNFa-plus-vehicle, 100% no-TNFa wells] (inactive)",–,–,-73.1% (inactive),144%,–,–,–,31.1% [cells stimulated with TPA for 15 min] (inactive),-0.515 (inactive),-3.4e-05 (inactive),0.00694 (inactive),inactive; toxic [screened at 20 µM (by protocol)],36.1% (inactive),15.4% (inactive),32.2% (inactive),-0.0883,1.51,-0.416
CC(C)C[C@H](NC(=O)[C@@H]1CCCN1C(=O)[C@@H](N)Cc1ccc(O)cc1)C(=O)NCC(N)=O (H-YPLG-NH2),621,-3.8% (inactive),-9.8% (inactive),103%,-65.3% (inactive),104%,-0.734,-0.49,-1.27,1.48% (inactive),-0.471 (inactive),-6.7e-05 (inactive),0.00565 (inactive),inactive,-9.78% (inactive),2.09% (inactive),31.8% (inactive),–,–,–
CCOc1ccc(-n2c(O)c(C=NCCN3CCNCC3)c(=O)[nH]c2=O)cc1,537,3.2% (inactive),-17.4% (inactive),96.7%,-38.9% (inactive),144%,-0.956,-1.36,0.949,-4.7% (inactive),-0.351 (inactive),-8.4e-06 (inactive),0.00537 (inactive),inactive,8.26% (inactive),14.4% (inactive),22.5% (inactive),–,–,–
CC(=O)C1(c2ccccc2)CCNCC1,472,0.5% (inactive),–,–,-152% (inactive),138%,-0.428,0.195,0.843,7.93% (inactive),-0.522 (inactive),-4.6e-05 (inactive),0.00442 (inactive),inactive,14.1% (inactive),–,–,–,–,–
COc1ccc(OC)c(C(O)C(C)N)c1 (stereo not given),507,-7.1% (inactive),7% (inactive),57.3%,-75.2% (inactive),108%,-0.1,0.202,1.18,11.3% (inactive),-0.51 (inactive),-2.7e-05 (inactive),0.0053 (inactive),inactive,8.38% (inactive) and -0.435% (inactive),4.62% (inactive),34.8% (inactive),–,–,–
